Experimental findings from PubChem BioAssay (NCI) are described below.

Compounds without any hit were thinned out: in the full panel of roughly 83,000, 20% have a hit.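 Each cell line was grown in a 96-well plate and treated with one concentration of compound for 48 hours. Values below 10 were considered active.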 Values without a mark were called inactive. The source made the active and inactive calls.

Experiment in all cases: NCI-60 one-dose screen, 48 h (100 = growth as untreated, 0 = no growth, -100 = all killed)
What all share (settings): 10 µM unless noted

In assay [1] the test system is HCT-15 colon.
The test system of assay [2] is HT29 colon.
In assay [3] the test system is SNB-75 CNS.
The test system of assay [4] is SNB-19 CNS.
Assay [5] deals with U251 CNS.
For assay [6], the system named is PC-3 prostate.
Assay [7] deals with UACC-62 melanoma.
Assay [8] deals with LOX IMVI melanoma.
Assay [9] has as its system SK-MEL-28 melanoma.
Assay [10] deals with SK-MEL-5 melanoma.

On to `O=C1Nc2ccc(Cl)cc2/C1=N/N=C(c1ccccc1)c1ccccc1`, for which the growth in assay [1] was 87.2%; in assay [2] it was 98.3%; in assay [3] it was 74.5%; in [4] it was 62.7%; in assay [5], 94.5%; in [6] it was 86.2%. The results for the growth in [7], in [8] and in assay [9] were 84.6%, 87.5% and 117%, respectively.
For `C=CC(=O)N1CC2(CCC(n3nc(-c4ccc(Oc5ccccc5)cc4)c4c(N)ncnc43)CC2)C1`, the growth in assay [1] was -60.5% (active); in [2], -60.3% (active); in [3], -69.5% (active); in assay [4], -0.912% (active); in assay [5], -73.8% (active); in assay [6], -19.6% (active). Moreover, the growth in [7] was -90.7% (active); in assay [8], -65% (active); in [9] it was -67.9% (active).
For the compound `Cc1cc(=O)c2c(C)ccc(C)c2[nH]1`, the growth in [1] was 101%; in assay [2] it was 111%; in [3], 101%; in assay [4], 99.8%; in assay [5] it was 100%; in assay [10] it was 110%. Further, the results for the growth in [7], in assay [8] and in assay [9] were 96.4%, 97.7% and 109%, respectively.
As to `O=c1c2c(=NCCN3CCCC3)cc3c(=O)n(CCCN4CCOCC4)c(=O)c4ccc(c(O)n1CCCN1CCOCC1)c2c4-3`, the growth was -11.8% (active) in [1]; -16.9% (active) in [2]; -88.8% (active) in assay [3]; 1.06% (active) in assay [4]; 5.11% (active) in assay [5]; -20.8% (active) in assay [6]. Also, the growth in assay [7] is -49.7% (active); in [8] it was -6.84% (active); in assay [9], -32.9% (active).
In the case of `O=C1c2ccccc2C(=O)c2c(Nc3ccc(CCO)cc3)ccc(O)c21`, the growth in assay [1] was 61.7%; in assay [2], 57.4%; in [3], 64.3%; in assay [4], 84.8%; in [5] it was 74.2%; in assay [10], 86.7%. For the same compound, the growth was 74.9% in assay [7], 51.6% in assay [8] and 44.8% in assay [9].
Regarding `O=C(Nc1ccccc1O)c1ccc(NS(=O)(=O)c2cccc3cccnc23)cc1`, the growth in [1] is 63.9%; in assay [2], 39.9%; in [3], 48.5%; in assay [4] it was 67.9%; in [5], 46.5%; in [6], 59%. In addition, the results for the growth in [7] and in assay [9] were 23.1% and 37.6%, respectively.
Turning to `Cc1ccc(S(=O)(=O)N(c2ccc(Cl)cc2)c2ccc(Br)cc2C(=O)O)cc1`, the growth in [1] is 100%; in [2], 107%; in [3] it was 97.2%; in assay [4], 99.9%; in [5], 95.8%; in [6], 96.7%. The growth is 105% in assay [7] and 119% in assay [9].
Regarding `Cc1nc2cc(Nc3nc(Nc4ccc(F)cc4)nc(-c4ccc(Cl)cc4)n3)ccc2n1Cc1ccccc1`, the growth was 64.4% in assay [1]; 55.8% in assay [2]; 65.2% in [3]; 83.4% in assay [4]; 69.7% in assay [5]; 83.4% in [10]. In addition, the growth in assay [8] was 76.6%; in assay [9], 92.6%.
Regarding `O=C1OCC2=C1C(c1ccc3c(c1)OCO3)CC(=O)N2c1cccc(Cl)c1` (stereo not drawn), the growth in assay [1] is 101%; in [2], 97.5%; in assay [3], 80.7%; in [4], 93%; in assay [5] it was 99.9%; in assay [6] it was 102%. Further, the growth in assay [7] is 102%; in [8], 98%; in assay [9], 101%.
Turning to `O=C(COc1cccc(/C=C2\COc3ccccc3C2=O)c1)c1ccccc1`, the growth was 33.1% in assay [1]; 41.2% in assay [2]; 71% in assay [3]; 100% in [4]; 60.9% in [5]; 47.7% in [10]. Moreover, the growth in [7] was 59.4%; in assay [8], 23.7%; in [9] it was 97.2%.
Turning to `COc1ccc(C2CC(c3cc(OC)c(OC)c(OC)c3)=NN2c2ccc(S(N)(=O)=O)cc2)cc1` (stereo not drawn), the growth was 66.8% in [1]; 59.3% in [2]; 33.1% in [3]; 74% in assay [4]; 53.2% in assay [5]; 58.2% in assay [10]. Besides, the values for the growth in [8] and in [9] were 52.9% and 76.9%, respectively.
In the case of `COc1ccc(NC(=O)COc2ccccc2)c(C(N)=O)c1`, the growth was 28.8% in assay [1]; 6.77% (active) in [2]; 11.5% in [3]; 53.4% in assay [4]; 9.36% (active) in assay [5]; 39.9% in [6]. For the same compound, the growth was 43% in assay [7] and 62% in assay [9].
On to `O=C1CN2CCC1C/C2=C\c1ccnc2c(Cl)cccc12` (stereo not drawn), for which the growth in [1] is 82.6%; in [2] it was 106%; in [3], 85.5%; in assay [4], 98.2%; in assay [5], 98.4%; in assay [7], 90.5%. Besides, the figures for the growth in assay [8] and in assay [9] were 96% and 127%, respectively.
On to `CSc1nnc(-c2sc3nnc(-c4ccccc4)c(-c4ccccc4)c3c2O)o1`, for which the growth in assay [1] was 54.6%; in assay [2], 107%; in [3], 78.4%; in [4], 66.4%; in [5], 62.9%; in assay [7], 58.9%. The growth in assay [9] was 85.5%.
